Source: PubChem BioAssay (NCI)
About 83,000 compounds went through this panel and 20% of them were active in at least one assay; those are over-represented in the sample as a whole.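 Single-dose data. Exposure time 48 hours. Values below 10 considered active.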

How the values were obtained:
Assay in all cases: NCI-60 one-dose screen, 48 h (100 = growth as untreated, 0 = no growth, -100 = all killed)
Conditions in all cases: 10 µM unless noted
NCI-H23 lung = system: NCI-H23 lung
NCI-H226 lung = system: NCI-H226 lung
NCI-H322M lung = system: NCI-H322M lung
HOP-62 NSCLC = system: HOP-62 NSCLC
NCI-H460 lung = system: NCI-H460 lung
HOP-92 NSCLC = system: HOP-92 NSCLC
NCI-H522 lung = system: NCI-H522 lung
A549/ATCC NSCLC = system: A549/ATCC NSCLC
786-0 renal = system: 786-0 renal
COLO 205 colon = system: COLO 205 colon
DU-145 prostate = system: DU-145 prostate
K-562 leukemia = system: K-562 leukemia
MALME-3M melanoma = system: MALME-3M melanoma
MDA-MB-231 breast = system: MDA-MB-231 breast
RXF 393 renal = system: RXF 393 renal
SF-268 CNS = system: SF-268 CNS
SF-295 CNS = system: SF-295 CNS
SF-539 CNS = system: SF-539 CNS
UACC-257 melanoma = system: UACC-257 melanoma
M14 melanoma = system: M14 melanoma

Measured: growth

COc1cc2c(cc1-c1c(C)noc1C)ncc1nc(C3CCC(F)(F)CC3)n([C@@H](C)COC(F)F)c12
inactive: NCI-H23 lung 60.2% | NCI-H226 lung 55% | NCI-H322M lung 40.6% | HOP-62 NSCLC 31.7% | NCI-H460 lung 55.3% | HOP-92 NSCLC 35.1% | NCI-H522 lung 31.5% | A549/ATCC NSCLC 37.5% | 786-0 renal 43.5% | COLO 205 colon 23.5% | DU-145 prostate 66.9% | K-562 leukemia 25% | MALME-3M melanoma 76.1% | MDA-MB-231 breast 41.6% | RXF 393 renal 54.7% | SF-268 CNS 67.8% | SF-295 CNS 47.7% | SF-539 CNS 30.8% | UACC-257 melanoma 35.9% | M14 melanoma 41.4%

O=C1OC(c2ccc(Cl)c(Cl)c2)=C/C1=C/c1cccc([N+](=O)[O-])c1
inactive: NCI-H23 lung 88.1% | NCI-H226 lung 86.3% | NCI-H322M lung 102% | HOP-62 NSCLC 94.2% | NCI-H460 lung 102% | HOP-92 NSCLC 94.3% | NCI-H522 lung 90.9% | A549/ATCC NSCLC 97.4% | 786-0 renal 105% | COLO 205 colon 108% | DU-145 prostate 109% | K-562 leukemia 99% | MALME-3M melanoma 101% | MDA-MB-231 breast 108% | RXF 393 renal 96.4% | SF-268 CNS 97.9% | SF-295 CNS 101% | SF-539 CNS 103% | UACC-257 melanoma 103% | M14 melanoma 106%

CCCCCC1CCCCN1C(=O)OCC (stereo not given)
inactive: NCI-H23 lung 106% | NCI-H226 lung 122% | NCI-H322M lung 112% | HOP-62 NSCLC 117% | NCI-H460 lung 108% | HOP-92 NSCLC 75.9% | NCI-H522 lung 98.2% | A549/ATCC NSCLC 105% | 786-0 renal 88.2% | COLO 205 colon 101% | DU-145 prostate 105% | K-562 leukemia 94.9% | MALME-3M melanoma 90.9% | MDA-MB-231 breast 103% | RXF 393 renal 170% | SF-268 CNS 99.7% | SF-295 CNS 123% | SF-539 CNS 107% | UACC-257 melanoma 106% | M14 melanoma 97.4%

N#C/C(=C\c1ccc(-c2ccc(Br)cc2)o1)c1nc(-c2cccs2)cs1
inactive: NCI-H23 lung 91.3% | NCI-H226 lung 102% | NCI-H322M lung 97.8% | HOP-62 NSCLC 107% | NCI-H460 lung 103% | HOP-92 NSCLC 91% | NCI-H522 lung 94.4% | A549/ATCC NSCLC 109% | 786-0 renal 100% | COLO 205 colon 125% | DU-145 prostate 100% | K-562 leukemia 97% | MALME-3M melanoma 101% | MDA-MB-231 breast 89.3% | RXF 393 renal 107% | SF-268 CNS 102% | SF-295 CNS 100% | SF-539 CNS 93.8% | UACC-257 melanoma 102% | M14 melanoma 95.8%

Cc1ccncc1C(=O)O
inactive: NCI-H23 lung 92.7% | NCI-H226 lung 101% | NCI-H322M lung 101% | HOP-62 NSCLC 113% | NCI-H460 lung 99.6% | HOP-92 NSCLC 88.4% | NCI-H522 lung 128% | A549/ATCC NSCLC 90.1% | 786-0 renal 103% | COLO 205 colon 128% | DU-145 prostate 101% | K-562 leukemia 116% | MALME-3M melanoma 96.2% | MDA-MB-231 breast 101% | RXF 393 renal 118% | SF-268 CNS 94.8% | SF-295 CNS 99.8% | SF-539 CNS 94.4% | UACC-257 melanoma 102% | M14 melanoma 100%

COc1ccc(-c2nc3c(c(C)nn3-c3ccc(F)cc3)c(=O)[nH]2)cc1
inactive: NCI-H23 lung 83.3% | NCI-H226 lung 33.1% | NCI-H322M lung 78.7% | HOP-62 NSCLC 58.8% | NCI-H460 lung 28.2% | HOP-92 NSCLC 91.8% | NCI-H522 lung 81.3% | A549/ATCC NSCLC 45.9% | 786-0 renal 11% | COLO 205 colon 74% | DU-145 prostate 85% | K-562 leukemia 97.1% | MALME-3M melanoma 75.3% | MDA-MB-231 breast 75.2% | RXF 393 renal 82.8% | SF-268 CNS 78.9% | SF-295 CNS 68.1% | SF-539 CNS 87% | UACC-257 melanoma 101% | M14 melanoma 82.7%

CCCCCCCCNc1cccc2c1C(=O)c1ccccc1C2=O
inactive: NCI-H23 lung 102% | NCI-H226 lung 96.5% | NCI-H322M lung 101% | HOP-62 NSCLC 115% | NCI-H460 lung 101% | HOP-92 NSCLC 109% | NCI-H522 lung 81.3% | A549/ATCC NSCLC 91.7% | 786-0 renal 104% | COLO 205 colon 116% | DU-145 prostate 112% | K-562 leukemia 97.2% | MALME-3M melanoma 108% | MDA-MB-231 breast 96.1% | RXF 393 renal 100% | SF-268 CNS 94.9% | SF-295 CNS 112% | SF-539 CNS 121% | UACC-257 melanoma 98.2% | M14 melanoma 107%
